High-throughput results from PubChem BioAssay.
HttQ103 aggreg = inhibitors of mutant huntingtin aggregate formation in PC12 cells; AID 1688; Potency, µM (doses to about 46.1 µM), without a hit: top-dose activity change, negative = inhibition, most hits filed as inhibitors; 220,000 compounds, 1.1% hits; PC12 HttQ103-GFP aggregates, Acumen cytometry, 40 h; note: potency is the fitted concentration of half-maximal effect; % is set by controls: 0 for no effect and ±100 for the full control effect; nearly all actives have a fitted effect of over 60% in size
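Aggregate formation scored by laser-scanning cytometer (488 excitation, 500–530 emission) in lysed PC12 cells expressing Q103-GFP after 100 nM tebufenozide induction; library tested in dose series, with ATPLite reagent added in the multiplex.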
PI4K2A block = inhibitors of human PI4K2A; Q9BTU6; purified PI4K2A, ADP-Glo luminescence, 1 h; hits give low values; activity change, negative = inhibition, % at 76.9 µM; 420,000 compounds, 0.13% hits; AID 1346378; in the data active = activity change below about -50%;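 note: -100% = wells without enzyme as full effect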
Target sequence (Q9BTU6 whole entry, looked up): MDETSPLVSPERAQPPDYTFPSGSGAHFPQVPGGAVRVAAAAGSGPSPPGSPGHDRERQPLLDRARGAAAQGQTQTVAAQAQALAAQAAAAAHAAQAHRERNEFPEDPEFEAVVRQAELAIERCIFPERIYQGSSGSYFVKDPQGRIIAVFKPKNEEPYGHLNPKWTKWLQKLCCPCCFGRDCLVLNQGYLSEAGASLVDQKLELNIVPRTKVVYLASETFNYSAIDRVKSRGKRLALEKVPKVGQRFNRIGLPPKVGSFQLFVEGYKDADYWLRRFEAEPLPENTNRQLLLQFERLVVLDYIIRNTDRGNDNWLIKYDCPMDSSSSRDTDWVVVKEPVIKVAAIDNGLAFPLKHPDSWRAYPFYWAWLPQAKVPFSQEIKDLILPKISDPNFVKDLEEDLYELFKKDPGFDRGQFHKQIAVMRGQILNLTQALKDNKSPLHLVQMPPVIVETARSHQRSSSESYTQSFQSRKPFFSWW
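ADP-Glo luminescence measured ADP generated by PI4K2A enzyme (4 ug/mL before mixing) with 1.2 mM PI substrate (pre-mix) and 300 microM ATP (pre-mix). Tris pH7.5 buffer with MgCl2, Triton X-100; 1 h reaction at ambient temperature.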
HTT cytoprotect = protects HTT-Q103 PC12 cells, measured by ATP. 230,000 compounds, 0.14% hits. AID 1471. PC12 HTT-Q103 induced, cytoprotection, ATP luminescence, 40 h. Potency, µM (doses to about 56.4 µM), for inactives: cytoprotection (ATP increase), hits mostly activators; note: potency is the fitted concentration of half-maximal effect; % of control where 0% means no effect; nearly all actives have a fitted effect of over 45% in size
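Huntington model: PC12 line, ecdysone-inducible HTTQ103 exon1–GFP, tebufenozide 100 nM. Test articles in a dose series. Endpoint luminescence from cellular ATP.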
GALK inhibitor = blocks human galactokinase activity; Purified GALK, Kinase-Glo residual ATP luminescence; AID 1868; P51570; Potency, µM (doses to about 57.5 µM), inactives show at the top dose activity change, negative = inhibition, hits mostly inhibitors; 270,000 compounds, 0.007% hits; note: potency is the fitted concentration of half-maximal effect; % is set by controls: 0 for no effect and ±100 for the full control effect
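GALK at 5 nM final was combined with compound, 35 uM ATP and 100 uM galactose in HEPES pH8.0 with MgCl2 and DTT. The reaction ran one hour at room temperature before luminescent ATP detection.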
* = called active by the depositor; ? = inconclusive; . = not tested or not shown; [ ] = another dose, or the depositor's remark. This is one part of a sample in which hits are shown more often than they occur. Unless noted, calls come from the whole dose curve; as a rule, active = well fitted curve in the direction sought with a large enough effect; inconclusive = small, poorly fitted or top-dose-only effect, or another doubt; inactive = no such curve, though single readings can be large; an effect the other way counts as inactive or inconclusive.

SMILES	HttQ103 aggreg	PI4K2A block	HTT cytoprotect	GALK inhibitor
COC(c1ccccc1)(c1ccccc1)[C@H](Oc1nc(C)cc(C)n1)C(=O)O	.	-1	.	.
Cc1cccc(-c2nnn3c2nc(NCc2ccc4c(c2)OCO4)c2ccccc23)c1	.	-53*	.	.
N#CCC[C@@H]1CC[C@]2(CCCN(Cc3ccc(Br)cc3)C2)O1	.	-1	.	.
Cc1c(-c2ccc(O)cc2)n(Cc2ccc(OCCN3CCCCCC3)cc2)c2ccc(O)cc12	.	-2	.	.
CN=CC1=C(O)CC(C)(C)CC1=O	20%	4	-16%[0.074 µM]	0%
O=C(NCc1ccco1)c1ccccc1NS(=O)(=O)c1cccs1	7%	2	1%[0.074 µM]	1%
c1cnc(N2CCN(Cc3c[nH]c4ccccc34)CC2)nc1	11µM*	-15	-86%	2%
CCCOc1nc2c(c(=O)n(C)c(=O)n2C)n1C	-3%[9.22 µM]	2	-5%[10 µM]	0%
Cc1ccccc1CNC(=O)c1ccccc1C(=O)O	0.0089µM*	0	.	1%
NC(=NCCCCCCN=C(N)/N=C(\N)Nc1ccc(Cl)cc1)/N=C(\N)Nc1ccc(Cl)cc1	14µM*	-2	-98%	.
COc1ccc(NC(=O)c2cnc(C)cn2)c2ncccc12	1.8µM*	.	-53%[10 µM]	1%
CC(C)CN1C(=O)C[C@@]2(C(=O)N(C)c3ccc(NS(=O)(=O)C4CC4)cc32)C1c1ccccc1 (stereo partly specified)	.	-20	.	.
COc1ccc(Nc2ccccc2N)cc1	13µM*	-5	-40%	-5%
COc1ccc(NS(=O)(=O)c2ccc(C(=O)N3CCN(c4ccc(F)cc4)CC3)cc2)cc1	.	-7	.	.
CCOC(=O)CC(=O)CSc1nc(C)nc2c1oc1ccccc12	1.1µM*	-13	-6%	-4%
Cc1ccc(C)c(Nc2ncnc3nc[nH]c23)c1	-7%	-5	-18%	0%
CSCCCNC(=O)CN1C(=O)C2CCCCN2C(=O)c2ccccc21 (stereo unspecified)	.	1	.	.
COc1cccc(C(c2c(C)[nH]n(-c3ccccc3)c2=O)c2c(C)[nH]n(-c3ccccc3)c2=O)c1O	-8%	-51*	-12%	-4%
Cc1nc(NCc2ccco2)c(C#N)c2c1COC(C)(C)C2	3%	8	-14%	8%
COc1ccc2c(c1)c(CC(=O)OC/C=C(\C)CC/C=C(\C)CCC=C(C)C)c(C)n2C(=O)c1ccc(Cl)cc1	.	-1	.	.
CN(C)c1ccc(C=c2c3ccccc3n3c2cc(-c2ccc(Cl)cc2)[n+]3C)cc1	.	-22	.	.
c1cn(-c2ncnc3ccc(-c4ccoc4)cc23)cn1	.	.	2.5µM*	.
O=C(COC(=O)c1ccccc1)Nc1ncc([N+](=O)[O-])s1	.	-5	.	.
CCOc1ccc(N(CC(=O)Nc2cccc(OC)c2)S(=O)(=O)c2c(C)noc2C)cc1	-29%	2	-8%[10 µM]	0%
Cn1c(N)c(C(=O)COC(=O)c2cc(-c3ccco3)nc3ccccc23)c(=O)n(Cc2ccccc2)c1=O	32%	.	10µM*	.
SMILES	HttQ103 aggreg	PI4K2A block	HTT cytoprotect	GALK inhibitor
CC(=O)/C=C/C=C1/C2CCC(C2)C1(C)C (stereo unspecified)	.	3	.	.
O=[N+]([O-])c1ccc2c(c1)S(=O)(=O)C=C2	.	28	.	.
CCOc1cc(/C=C\c2[nH]c(=O)[nH]c(=O)c2[N+](=O)[O-])ccc1OC(C)CC (stereo unspecified)	?	-27	2.5µM*	-9%
CCN(CC)P(=O)(Nc1ccc(C)cc1Br)c1ccc(N(C)C)cc1NC(=O)c1ccco1 (stereo unspecified)	35µM*	-3	25%	1%
COC(=O)[C@]12C[C@H](CC(=O)NCc3ccc(OC)c(OC)c3)C(=O)N(Cc3ccc(Cl)cc3Cl)C1=C[C@H](C(C)(C)C)O[C@@H]2C	.	0	.	.
C[C@H]1Cc2c(-c3ccccc3)nc3c(c2CO1)CN(C(=O)c1cc(I)ccc1F)CC3	.	.	-20%[10 µM]	.
CCN(CC)c1ccc(/C=C(\C#N)c2nc(-c3cccs3)c(NC(C)=O)s2)cc1	13µM*	.	3%[10 µM]	3%
COc1ccc(NC(=O)C(Cl)=C(Cl)Cl)cn1	?	-3	-9%[10 µM]	1%
O=C(Nc1ccccc1)Nc1ncc([N+](=O)[O-])s1	11µM*	-1	14%[10 µM]	0%
